Source: PubChem BioAssay (Tox21)
Values joined by “and” are separate entries in the source; they are usually repeats but may differ in a detail not shown here. Identical values can stand only once. Results filed as inconclusive are left out. Active and inactive are the calls of the source. Unless noted, calls come from the whole dose curve; as a rule, active = well fitted curve in the direction sought with a large enough effect in the repeat runs; inconclusive = weak or mixed curves; inactive = no such curve, though single readings can be large; an effect the other way counts as inactive or inconclusive.

System: not listed separately
Assay: qHTS assay for identifying genotoxic compounds that show differential cytotoxicity against isogenic chicken DT40 cell lines with known DNA damage response pathways - Rad54/Ku70 mutant cell line (AID 743015); note: nearly all actives have a fitted effect of over 60% in size
Conditions: DT40 Rad54/Ku70 mutant viability, CellTiter-Glo, 40 h; series mostly up to 66.8 µM; activity change, negative = cytotoxicity: at the top concentration
Potency is the fitted concentration of half-maximal effect.

SMILES	Potency
CC(C)C1CCC(Cc2ccc(Cl)cc2)C1(O)Cn1cncn1 (stereo not given)	8.55 µM (active)
C[C@]12Cc3nonc3C[C@@H]1CC[C@@H]1[C@@H]2CC[C@@]2(C)[C@H]1CC[C@]2(C)O	18.8 µM (active)
Cc1cc(SCc2sc(-c3ccc(C(F)(F)F)c(F)c3)nc2C)ccc1OCC(=O)O	54.5 µM (active)
O=C(Nc1ccc2[nH]ccc2c1)c1cc2cc(F)ccc2n1Cc1cccc(F)c1	17.2 µM (active)
CC(C)(C)c1ccc(CSc2cnn(C(C)(C)C)c(=O)c2Cl)cc1	0.0109 µM (active)
CCN(CC)c1c([N+](=O)[O-])cc(C(F)(F)F)c(N)c1[N+](=O)[O-]	17.2 µM (active)
Oc1ccc(C2(c3ccc(O)cc3)c3ccccc3-c3ccccc32)cc1	54.5 µM (active)
CC(=O)OC1(c2ccccc2)CCN(CCc2ccccc2)CC1	4.43 µM (active)
N#CCCC(Br)(C#N)CBr (stereo not given)	7.7 µM (active)
Clc1ccc(CSC(Cn2ccnc2)c2ccc(Cl)cc2Cl)cc1 (stereo not given)	12.7 µM (active)
CCCCCCCCCCCCBr	30.6 µM (active)
CN(C)C(=S)S	1.36 µM (active) and 2.17 µM (active)

System: not listed separately
Assay: qHTS assay to identify small molecule antagonists of the androgen receptor (AR) signaling pathway - cell viability counter screen (AID 743033; note: nearly all actives have a fitted effect of over 45% in size; for activity change, negative = cytotoxicity: % is set by controls: 0 for no effect and ±100 for the full control effect)
Conditions: AR-bla HEK293 viability, CellTiter-Glo luminescence, 16 h; series mostly up to 58.5 µM; activity change, negative = cytotoxicity: at the top concentration

SMILES	Potency	activity change, negative = cytotoxicity
CC(C)C1CCC(Cc2ccc(Cl)cc2)C1(O)Cn1cncn1 (stereo not given)	38.5 µM (active)	
CC(C)(C)OO		-3.5% (inactive)
CCOC(=O)OC1=C(c2cc(C)ccc2C)C(=O)NC12CCC(OC)CC2 (stereo not given)		-15.2% (inactive)
C[C@]12CC[C@@H]3c4ccc(OC(=O)N(CCCl)CCCl)cc4CC[C@H]3[C@@H]1CC[C@@H]2O		-0.697% (inactive)
CCC[CH2][Sn]([CH2]CCC)([CH2]CCC)[O]C(=O)c1ccccc1	0.692 µM (active)	
CC(=O)O[C@H]1CC[C@@]2(C)C(=CC[C@@H]3[C@@H]2CC[C@]2(C)C(=O)CC[C@@H]32)C1	inactive	
CC(C)CCCCCCCOP(=O)(Oc1ccccc1)Oc1ccccc1		0.817% [at 78.9 µM] (inactive)
Cc1cc(SCc2sc(-c3ccc(C(F)(F)F)c(F)c3)nc2C)ccc1OCC(=O)O	38.9 µM (active)	
O=C(CBr)c1ccc(O)cc1		4.91% (inactive)
O=C(Nc1ccc2[nH]ccc2c1)c1cc2cc(F)ccc2n1Cc1cccc(F)c1	49 µM (active)	
COc1ccc(/C(=C/C(=O)N2CCOCC2)c2ccc(Cl)cc2)cc1OC		-8.07% (inactive)
S=C(SSC(=S)N1CCCCC1)N1CCCCC1	6.01 µM (active)	
Cc1ccc(OP(=O)(Oc2ccccc2)Oc2ccccc2)cc1		-8.93% [at 78.9 µM] (inactive)
ClC1=C(Cl)[C@]2(Cl)[C@H]3[C@H]([C@H]4C=C[C@H]3C4)[C@@]1(Cl)C2(Cl)Cl		-0.0911% (inactive)
Clc1ccc(-c2ccc(Cl)c(Cl)c2Cl)c(Cl)c1Cl		-0.374% (inactive)
Oc1ccc(C2(c3ccc(O)cc3)c3ccccc3-c3ccccc32)cc1	54.9 µM (active)	
FC(F)(F)c1cccc(C2=CCN(CCc3ccc4ccccc4c3)CC2)c1		4.37% (inactive)
CCCN(CC)CC1COC2(CCC(C(C)(C)C)CC2)O1 (stereo not given)		-14.1% (inactive)
CC(=O)OC1(c2ccccc2)CCN(CCc2ccccc2)CC1		-24% [at 78.9 µM] (inactive)
CN(C)C(=S)[S-].CN(C)C(=S)[S-].[Cu+2]	2.99 µM (active)	
N#CCCC(Br)(C#N)CBr (stereo not given)	24.5 µM (active)	
Clc1ccc(C(c2ccc(Cl)cc2)C(Cl)(Cl)Cl)cc1	inactive	
O=[N+]([O-])c1c2ccccc2cc2ccccc12		-13% (inactive)
Cc1c(Cl)c(=O)oc2cc(OP(=O)(OCCCl)OCCCl)ccc12		2.81% (inactive)
S=C=Nc1cccc2ccccc12		-17.7% (inactive)
CN(C)C(=S)S	15.8 µM (active) and 1.54 µM (active) and 9.77 µM (active)	

Biological target: Androgen receptor (Homo sapiens) (UniProt P10275)
Assay: qHTS assay to identify small molecule antagonists of the androgen receptor (AR) signaling pathway (AID 743035; active = well fitted inhibition curve with a large enough effect in the signal ratio in the repeat runs, not every such curve was filed as active; the % refers to the signal ratio; for activity change, negative = inhibition: % is set by controls: 0 for no effect and ±100 for the full control effect)
Conditions: HEK293 AR-UAS-bla, R1881-stimulated, beta-lactamase FRET, 16 h; series mostly up to 58.5 µM; activity change, negative = inhibition: at the top concentration
Summary of the method: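 Beta-lactamase FRET read (2 h RT incubation with LiveBLAzer B/G) following 16 h of compound plus R1881 treatment of AR-UAS-bla HEK293 cells, which had been pre-incubated 4 h at 37C.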

Sequence of Androgen receptor (Homo sapiens) (P10275 whole entry, looked up): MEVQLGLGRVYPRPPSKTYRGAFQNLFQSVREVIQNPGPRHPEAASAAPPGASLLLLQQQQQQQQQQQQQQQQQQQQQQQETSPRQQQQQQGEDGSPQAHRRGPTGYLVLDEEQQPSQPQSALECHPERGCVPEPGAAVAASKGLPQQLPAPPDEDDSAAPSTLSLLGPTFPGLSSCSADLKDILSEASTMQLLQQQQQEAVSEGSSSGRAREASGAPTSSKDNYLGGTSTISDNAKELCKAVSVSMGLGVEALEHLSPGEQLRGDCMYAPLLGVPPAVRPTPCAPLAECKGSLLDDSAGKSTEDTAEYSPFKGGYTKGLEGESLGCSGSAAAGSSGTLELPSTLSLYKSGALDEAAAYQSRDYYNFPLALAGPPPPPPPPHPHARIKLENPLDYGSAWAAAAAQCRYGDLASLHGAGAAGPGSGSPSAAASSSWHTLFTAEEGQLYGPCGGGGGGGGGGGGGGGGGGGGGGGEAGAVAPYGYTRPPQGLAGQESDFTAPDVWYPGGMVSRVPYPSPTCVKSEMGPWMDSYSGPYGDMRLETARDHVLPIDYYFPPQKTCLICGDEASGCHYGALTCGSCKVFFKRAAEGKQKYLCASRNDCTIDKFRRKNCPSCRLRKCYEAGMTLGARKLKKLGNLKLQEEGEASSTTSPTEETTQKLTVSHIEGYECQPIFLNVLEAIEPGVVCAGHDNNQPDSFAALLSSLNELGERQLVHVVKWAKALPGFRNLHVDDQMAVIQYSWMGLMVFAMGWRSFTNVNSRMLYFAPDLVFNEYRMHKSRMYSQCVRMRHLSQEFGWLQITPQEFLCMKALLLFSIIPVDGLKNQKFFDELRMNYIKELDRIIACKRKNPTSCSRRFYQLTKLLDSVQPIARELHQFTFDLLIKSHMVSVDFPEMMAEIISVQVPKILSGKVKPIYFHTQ

SMILES	activity change, negative = inhibition	Potency
CC(C)(C)OO	4.54% (inactive)	
COc1ccc(/C(=C/C(=O)N2CCOCC2)c2ccc(Cl)cc2)cc1OC	1.36% (inactive)	
CCN(CC)c1c([N+](=O)[O-])cc(C(F)(F)F)c(N)c1[N+](=O)[O-]		43.6 µM (active)
S=C=Nc1cccc2ccccc12		48.5 µM (active)

Biological target: Androgen receptor (Homo sapiens) (UniProt P10275)
Assay: qHTS assay to identify small molecule agonists of the androgen receptor (AR) signaling pathway (AID 743036; active = well fitted activation curve with a large enough effect in the signal ratio in the repeat runs, with a control signal flat, not every such curve was filed as active; the % refers to the signal ratio; for activation: % is set by controls: 0 for no effect and ±100 for the full control effect)
Conditions: HEK293 AR-UAS-bla GripTite, beta-lactamase FRET ratio, 16 h; series mostly up to 62.4 µM; activation: at the top concentration
Summary of the method: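 Following a 4 h settling period, AR-UAS-bla HEK293 cells were dosed with compounds for 16 h at 37C. A 2 h room-temperature incubation with LiveBLAzer B/G FRET substrate preceded the fluorescence measurement.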

SMILES	activation	Potency
CC(C)(C)OO	-0.844% (inactive)	
C[C@]12Cc3nonc3C[C@@H]1CC[C@@H]1[C@@H]2CC[C@@]2(C)[C@H]1CC[C@]2(C)O		0.0038 µM (active)
CC(=O)O[C@H]1CC[C@@]2(C)C(=CC[C@@H]3[C@@H]2CC[C@]2(C)C(=O)CC[C@@H]32)C1		inactive
COc1ccc(/C(=C/C(=O)N2CCOCC2)c2ccc(Cl)cc2)cc1OC	2.48% (inactive)	
CCN(CC)c1c([N+](=O)[O-])cc(C(F)(F)F)c(N)c1[N+](=O)[O-]	16.3% (inactive)	

Biological target: Androgen receptor (Homo sapiens) (UniProt P10275)
Assay: qHTS assay to identify small molecule agonists of the androgen receptor (AR) signaling pathway using the MDA cell line (AID 743040; note: nearly all actives have a fitted effect of over 20% in size; for activity change: % is set by controls: 0 for no effect and ±100 for the full control effect)
Conditions: MDA-kb2 AR-luc cells, MMTV luciferase, 16 h; series mostly up to 70.3 µM; activity change: at the top concentration
Summary of the method: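 MDA-kb2 breast carcinoma cells carrying MMTV-luciferase (responsive to AR and GR), plated 5 h then treated 16 h with compounds at 37C, 0% CO2. Read-out was ONE-Glo luminescence after 30 min at room temperature.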

SMILES	activity change	Potency
CC(C)(C)OO	-0.248% (inactive)	
C[C@]12Cc3nonc3C[C@@H]1CC[C@@H]1[C@@H]2CC[C@@]2(C)[C@H]1CC[C@]2(C)O		0.0019 µM (active)
CC(=O)O[C@H]1CC[C@@]2(C)C(=CC[C@@H]3[C@@H]2CC[C@]2(C)C(=O)CC[C@@H]32)C1		inactive
COc1ccc(/C(=C/C(=O)N2CCOCC2)c2ccc(Cl)cc2)cc1OC	-3.63% (inactive)	
Cc1ccc(OP(=O)(Oc2ccccc2)Oc2ccccc2)cc1	-0.566% [at 95 µM, stronger effect = higher value] (inactive)	
COP(=S)(OC)Oc1cc(Cl)c(Br)cc1Cl	-4.97% (inactive)	
CCN(CC)c1c([N+](=O)[O-])cc(C(F)(F)F)c(N)c1[N+](=O)[O-]	-3% (inactive)	
S=C=Nc1cccc2ccccc12	-6.52% (inactive)	
